RORg inh: blocks mouse ROR gamma transcriptional activity | Drosophila S2 Gal4-RORgamma UAS-luciferase reporter, 20 h | Potency, µM (titrated, usually from 53.6 µM), inactives show at the highest dose activity change, negative = inhibition, most hits filed as inhibitors | P51450 | actives 5.4% (n = 310,000); note: % is set by controls: 0 for no effect and ±100 for the full control effect; nearly all actives have a fitted effect of over 60% in size
Target sequence (P51450 whole entry, looked up, the tested form may be a part): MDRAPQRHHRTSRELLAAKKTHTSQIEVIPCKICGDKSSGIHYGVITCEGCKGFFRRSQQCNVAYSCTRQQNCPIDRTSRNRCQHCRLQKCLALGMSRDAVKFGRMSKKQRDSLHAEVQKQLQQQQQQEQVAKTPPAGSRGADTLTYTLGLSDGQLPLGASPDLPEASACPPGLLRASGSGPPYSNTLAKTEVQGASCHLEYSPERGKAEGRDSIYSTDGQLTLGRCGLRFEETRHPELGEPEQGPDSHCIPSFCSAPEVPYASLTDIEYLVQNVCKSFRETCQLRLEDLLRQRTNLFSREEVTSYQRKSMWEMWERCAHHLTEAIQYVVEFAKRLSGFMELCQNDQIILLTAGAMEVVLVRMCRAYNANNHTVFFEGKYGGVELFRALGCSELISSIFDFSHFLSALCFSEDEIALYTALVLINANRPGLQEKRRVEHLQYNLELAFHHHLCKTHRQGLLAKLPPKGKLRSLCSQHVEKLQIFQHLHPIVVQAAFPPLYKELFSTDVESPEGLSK
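Read-out: Photinus luciferase luminescence; inhibitors lower reporter signal. Insect Schneider cells with Gal4-ROR gamma fusion under metallothionein promoter, UAS reporter; 700 uM final copper sulfate induction, 20 hr, ambient temperature.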
VP16 counter: counter-screen for ROR gamma inhibitors: Gal4-VP16 reporter; Drosophila S2 Gal4-VP16 UAS-luciferase, luminescence, 20 h; Potency, µM (doses to about 53.6 µM), inactives show at the top dose activity, negative = inhibition, usual class: inhibitors; actives 3.5% (n = 310,000);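 note: Gal4-VP16 expression switched on by copper sulfate through the metallothionein promoter; % is set by controls: 0 for no effect and ±100 for the full control effect; nearly all actives have a fitted effect of over 50% in size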
MCF10A rerep: inducers of DNA re-replication in MCF 10A breast cells; Potency, µM (top dose mostly 46.1 µM), for inactives: top-dose activity, positive = re-replication, usual class: activators; MCF 10A DNA re-replication, Hoechst nuclear intensity, 48 h; actives 2.9% (n = 350,000); AID 624296; note: % of control where 0% means no effect; nearly all actives have a fitted effect of over 50% in size
ELG1 DNA repair: inhibitors of ELG1-dependent DNA repair in HEK293T cells | HEK293T ELG1-luciferase reporter, luminescence, 16 h; DNA damage induced by 5-fluorouridine | Potency, µM (top dose mostly 46.1 µM), inactives show top-dose activity change, negative = inhibition, usual class: inhibitors | actives 2.3% (n = 330,000); note: % is set by controls: 0 for no effect and ±100 for the full control effect; nearly all actives have a fitted effect of over 55% in size
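Cells (2,000 per well) received 5-fluorouridine plus test compound or DMSO and were incubated 16 hr at 37 °C, 5% CO2. Luciferase activity was read by luminescence 30 min after ONE-Glo addition; signal suppression marked inhibition of damage-induced ELG1 function.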
SW480 rerep: induces DNA re-replication in SW480 colon adenocarcinoma cells; Potency, µM (titrated, usually from 46.1 µM), for inactives: top-dose re-replication activation, usual class: activators; SW480 DNA re-replication, Hoechst DNA content imaging, 48 h; actives 1.8% (n = 340,000); AID 624297; note: % of control where 0% means no effect; nearly all actives have a fitted effect of over 55% in size
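Hoechst fluorescence of nuclei (405 nm excitation, 500-530 nm emission) measured by plate-scanning imager after 48 hr compound exposure at 37 C; re-replication scored as increased number of nuclei with elevated intensity.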
The depositor's hits bear a star; ? = inconclusive; nt = no result shown; ! = a repeat was not active; [ ] = dose if it differs, or a comment. This is a sample that favours compounds with a hit; in the whole collection about 10% have one here. Calls come from the whole dose curve; as a rule, active = well fitted curve in the direction sought with a large enough effect; inconclusive = small, poorly fitted or top-dose-only effect, or another doubt; inactive = no such curve, though single readings can be large; an effect the other way counts as inactive or inconclusive. Potency is the fitted concentration of half-maximal effect.

SMILES | RORg inh | VP16 counter | MCF10A rerep | ELG1 DNA repair | SW480 rerep
Cc1cc(C)nc(NC(N)=NC2CCCCC2)n1 | -27%[10 µM] | -8% | 13% | ? | 1%
CC1CCc2c(sc(NC(=O)CCc3nc4ccccc4c(=O)[nH]3)c2C#N)C1 (centres undefined) | nt | nt | -6% | 12% | -7%
O=C(CN1C(=O)NC2(CCCC2)C1=O)Nc1ccccc1F | -21% | 1% | -26% | 13% | -2%
Cc1cccn2cc(-c3ccc(Cl)cc3)nc12 | 5.6µM* | ? | ? | ? | -11%
Cc1ccc(NC(=S)NNc2ncc(C(F)(F)F)cc2Cl)c(C)c1 | 10µM* | ? | 3% | 21µM* | 12%
CSCCC(NC(=O)c1cc(S(=O)(=O)N2CCOCC2)ccc1C)c1nc2ccccc2[nH]1 (centres undefined) | nt | nt | ? | nt | -10%
COc1ccc(-n2nc(C(=O)N3CCC(N4CCCCC4)CC3)c3c4ccccc4n(C)c3c2=O)cc1 | -14% | -15% | 19% | ? | -7%
C/C(=N/NC(=O)c1ccccc1O)c1ccc(N2C(=O)C3CCCCC3C2=O)cc1 (centres undefined) | 13µM* | ? | -2% | -4% | -4%
COc1ccc(NC(=O)c2ccc(-c3ccc(-c4noc(C)n4)cc3C)cc2)cc1OCCN(C)C | 14µM* | ? | nt | nt | nt
C=CCn1c(SCC(=O)NCC2CCCO2)nc2c([nH]c3ccccc32)c1=O (centres undefined) | 7% | -9% | ? | 4.1µM* | -11%
O=C(NCC1CCCO1)C1CC(=O)N(c2ccccc2)C1 (centres undefined) | -13% | 0% | 6% | 7% | -7%
O=C(NCc1ccc(F)cc1)C(=O)NCC1OCCCN1S(=O)(=O)c1cccs1 (centres undefined) | 14% | 4% | 4% | -9% | 7%
CCN(CC)C(=O)C[n+]1cccc(C(N)=O)c1 | 13% | ? | -14% | 15% | -4%
O=C(CSC1=NCCS1)Nc1nc2ccccc2s1 | ? | ? | 1% | ? | 5%
Cc1ccccc1Cn1nc(C)c(NC(=O)c2sc3ccccc3c2Cl)c1C | 25% | ? | ? | 26µM* | 10%
Cc1ccccc1NC(=S)N1CCN(c2ccccc2Cl)CC1 | 7.1µM* | 7.1µM* | 2% | -2% | -1%[9.22 µM]
C/C(=N/Nc1nc(-c2ccccc2F)nc2ccccc12)c1ccccc1O | 3.2µM* | 7.9µM* | 0% | ? | 1%
CCOC(=O)c1nnc(-c2ccc(C)cc2)nc1Sc1ccccc1Cl | 27% | -17% | 7.3µM* | 0% | -4%
N#Cc1cc2c(=O)n3ccccc3nc2n(-c2ccccc2Cl)c1=O | -9% | -5% | 4.1µM* | ? | 4.6µM*
O=C(CCN1C(=O)/C(=C\c2ccccc2Cl)SC1=S)N1CCN(c2ccccc2)CC1 | -23% | -6% | 6.5µM* | 8% | -2%
COc1ccc(OC)c(Nc2ncnc3ccccc23)c1 | -22% | 4% | 3% | 6% | 6%
NNc1nc(Nc2ccccc2)nc(Nc2ccccc2)n1 | 16µM* | -24% | ? | 16µM* | ?
Nc1ncnc2c1nc(Br)n2[C@@H]1O[C@H]2COP(=O)(O)O[C@@H]2[C@@H]1O | 5% | 3% | nt | nt | nt
CCOC(=O)c1c(NC(=S)Nc2ccccc2)sc2c1CCN(CC)C2 | 8% | -3% | -1% | 6% | 0%
Cc1cc(C)c(NC(=O)c2ccc3c(c2)CCN3S(C)(=O)=O)c(C)c1 | -1% | -4% | -10% | 0% | -7%
SMILES | RORg inh | VP16 counter | MCF10A rerep | ELG1 DNA repair | SW480 rerep
CCOC(=O)c1[nH]cnc1C(=O)Nc1cccc(N)n1 | 14% | -9% | -2% | 9.2µM* | -121%
CCOC(=O)N1CCN(C(=O)CCc2cc(OC)c(OC)c(OC)c2)CC1 | 0% | 3% | 2% | 10% | -4%
CNc1ccccc1C(C)(C)c1cc(-c2ccc(F)cc2)no1 | 2% | -4% | -5% | ? | nt
Nc1nc(CCl)nc(N(c2ccccc2)c2ccccc2)n1 | -11% | -9% | ? | ? | 1.2µM*
CC(C)Cn1cnc2c(N)nc3ccccc3c21 | -9% | -3% | ? | 10% | 0.58µM*!
CC1(C)CCC/C(=C\c2ccccc2)C1=O | nt | nt | -3% | 2% | 6%[9.22 µM]
Cc1cc(S(=O)(=O)Nc2c(C)nn(C)c2C)c(Cl)cc1Cl | ? | -6% | -11% | -6% | ?
O=C(Nc1nc(-c2ccccn2)cs1)c1ccc(Cl)s1 | 20% | 4% | 0% | ? | 12%
O=C(Nc1ccc(F)cc1)c1cc(S(=O)(=O)N2CCOCC2)cs1 | ? | 3% | 0% | -18% | ?
COC(CNC(=O)C1CCCN(S(=O)(=O)c2c(C)noc2/C=C/c2cccs2)C1)OC (centres undefined) | 25% | 7% | 3.7µM* | -27% | -14%
COc1ccc(NS(=O)(=O)c2ccc3ccccc3c2)c2ncccc12 | 0.71µM* | 1.1µM* | ? | -15% | 15µM*
Cc1cc(-c2ccccc2)nc(N/N=C/c2ccccc2)n1 | 14µM* | ? | 21% | ? | 12%
Cc1cc(C(=O)N/N=C/c2cc(Br)cc([N+](=O)[O-])c2O)c2ccccc2n1 | 2µM* | 3.2µM* | 29% | ? | nt
Cc1c(Cc2ccccc2)sc(NC(=O)/C=C/c2cccc3ccccc23)c1C(N)=O | 8% | -4% | 2.3µM* | ? | ?
COc1ccc(NC(=O)C2CC(=O)N/C(=N/N=C/c3ccccc3)S2)cc1 (centres undefined) | -2% | 5% | 4% | ? | 4%
Cc1ccc2oc(-c3ccccc3)c(O)c(=O)c2c1 | 6.3µM* | 14µM* | nt | nt | nt
CC1CCC2(CC1)NC(=O)N(CC(=O)NC1(C#N)CCCCC1)C2=O (centres undefined) | nt | nt | -1% | 15% | -20%
CCOC(=O)c1ccc(N2C(=O)c3n[nH]c(-c4ccco4)c3C2c2cccc([N+](=O)[O-])c2)cc1 (centres undefined) | 0%[10 µM] | -11% | ? | 18µM* | 16%
CN(C(=O)c1cccc(Br)c1)C1CCS(=O)(=O)C1 (centres undefined) | nt | nt | 1% | 4% | -90%
CCN(c1ccccc1)S(=O)(=O)c1cc(C(=O)Nc2ccc(F)c(F)c2)ccc1F | ? | ? | 13µM* | 21µM* | ?
Cc1ccccc1NC(=O)/C(C#N)=C/c1ccc(-c2ccc(Cl)c(C(=O)O)c2)o1 | -33% | 18µM* | 7% | ? | 4%
CC(=O)N1CC2(CC2)CC1c1ccccc1 (centres undefined) | -2% | -2% | nt | nt | nt
CCOC(=O)c1nc(Nc2ccc(C(=O)O)cc2)c2ccccc2n1 | -16% | -1% | -3% | 12% | 0%
COc1ccc(-c2c(-c3ccc4c(c3)OCO4)noc2C)cn1 | -24% | 6% | 34% | ? | -6%
C/C(=N\NC(=S)NCc1ccccc1)c1ccc(Br)cc1 | 0.28µM* | 0.5µM* | ? | ? | -2%
